Screening results from PubChem.
Sampled rows, rich in hits. Any-hit rate of the full collection: about 8%.
HT1080NT lethal: qHTS for induction of synthetic lethality in tumor cells producing 2HG: qHTS for the HT-1080-NT fibrosarcoma cell line | HT-1080-NT fibrosarcoma viability, CellTiter-Glo ATP luminescence, 48 h | Potency, µM (top dose mostly 46.1 µM), without a hit: top-dose activity, negative = less viability, actives largely listed as cytotoxic | hit rate 1.6% among 360,000;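 also: NT is the 2HG producing partner of a matched IDH1 knockdown line; 0% = DMSO-treated cells and -100% = media-only wells without cells; nearly all actives have a fitted effect of over 55% in size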
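Compounds were tested in concentration-response format on HT-1080-NT cells for 48 hours at 37 degrees C. Cell viability came from CellTiter-Glo luminescence; curves were classified by r2, response magnitude and activity.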
SW480 rerep: A quantitative high throughput screen for small molecules that induce DNA re-replication in SW480 colon adenocarcinoma cells; SW480 DNA re-replication, Hoechst DNA content imaging, 48 h; Potency, µM (highest dose often 46.1 µM), without a hit: at the highest dose re-replication activation, actives largely listed as activators; hit rate 1.8% among 340,000; also: % of control where 0% means no effect; nearly all actives have a fitted effect of over 55% in size
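250 cells/well; 23 nL cpd via pin tool; 48 hr, 37 C, 5% CO2; Hoechst 40 min; imager read of total nuclear intensity, ex 405/em 500-530 nm.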
KB-V1 cytotox: qHTS assay for MDR1-selective chemotherapeutics: Primary screen using the drug-selected MDR subline cells KB-V1. hit rate 3.4% among 400,000. KB-V1 MDR cells viability, CellTiter-Glo, 72 h. Potency, µM (series often up to 46.1 µM), usual class: cytotoxic; also: % is scaled to controls: 0 for no effect and ±100 for the full control effect; nearly all actives have a fitted effect of over 60% in size
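Potencies derive from concentration-effect curves fitted to normalized luminescence (CellTiter-Glo) of KB-V1 cells treated for 72 h at 37 degrees C in phenol-red-free DMEM containing 10% FBS.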
HT1080 IDH1KD tx: qHTS for induction of synthetic lethality in tumor cells producing 2HG: qHTS for the HT-1080-IDH1KD cell line; HT-1080 IDH1 knockdown viability, ATP luminescence, 48 h; Potency, µM (doses to about 46.1 µM), inactives show top-dose activity, negative = toxicity, hits mostly cytotoxic; hit rate 2% among 360,000;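 also: 0% = DMSO wells and -100% = cell-free medium wells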
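Cytotoxicity counter-line: IDH1KD HT-1080, 48 h, CellTiter-Glo. Curves classed by r2, magnitude and activity.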
MCF10A rereplic: A quantitative high throughput screen for small molecules that induce DNA re-replication in MCF 10a normal breast cells. MCF 10A DNA re-replication, Hoechst nuclear intensity, 48 h. Potency, µM (top dose mostly 46.1 µM), inactives show top-dose activity, positive = re-replication, hits mostly activators. hit rate 2.9% among 350,000. AID 624296, 2012; also: % of control where 0% means no effect; nearly all actives have a fitted effect of over 50% in size
KB-3-1 tox: qHTS assay for MDR1-selective chemotherapeutics: Primary screen using the parental adenocarcinoma cell KB-3-1; Potency, µM (top dose mostly 46.1 µM), usual class: cytotoxic; KB-3-1 viability, CellTiter-Glo ATP luminescence, 72 h; hit rate 1.4% among 400,000; also: % is scaled to controls: 0 for no effect and ±100 for the full control effect; nearly all actives have a fitted effect of over 60% in size
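KB-3-1 parental drug-naive adenocarcinoma cells in DMEM/10% FBS, incubated 72 h at 37 C with pin-transferred compounds across a concentration series. Viability by CellTiter-Glo luminescence; concentration-response curves fitted after normalization.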
Numbers without * were called inactive; i = inactive; u = inconclusive; x = no result shown. Calls follow the shape of the dose curve; as a rule, active = well fitted curve in the direction sought with a large enough effect; inconclusive = small, poorly fitted or top-dose-only effect, or another doubt; inactive = no such curve, though single readings can be large; an effect the other way counts as inactive or inconclusive. Potency is read from the fitted curve at half-maximal effect.

SMILES	HT1080NT lethal	SW480 rerep	KB-V1 cytotox	HT1080 IDH1KD tx	MCF10A rereplic	KB-3-1 tox
COc1ccc(C(=O)N(Cc2ccco2)Cc2cccs2)c(O)c1	-1%	-3%	i	-12%	5%	i
COc1ccc(-c2nc(CN3CCC(C(=O)N4CCOCC4)CC3)c(C)o2)cc1C	-10%	10µM*	i	1%	-1%	i
Cc1ccc(NC(=O)CSc2nc3c(c(=O)[nH]2)CCC3)cc1Cl	x	x	i	x	x	i
O=C(/C(=N\Nc1ccc([N+](=O)[O-])cc1)Sc1nnnn1-c1ccccc1)c1ccccc1	u	6%	16µM*	23µM*	u	i
CCC1Oc2ccc(C)cc2N(CC(=O)NCc2ccc(OC)cc2)C1=O (stereo not drawn)	x	x	i	x	x	i
COc1cccc(CNCCSc2nnnn2C)c1OCc1ccccc1	x	x	u	x	x	i
CCSc1nc2c([nH]c3ccccc32)c(=O)n1C	13%	3%	i	23%	-3%	i
O=C1COc2ccc(C(=O)CCl)cc2N1	-21%	21µM*	i	-9%	21µM*	u
O=C1/C(=C/c2ccc(O)c([N+](=O)[O-])c2)SC(=S)N1Cc1ccccc1	23µM*	-6%	u	-19%	u	u
COCCCNc1nc2c(-c3ccc(Cl)cc3)nnn2c2ccccc12	-7%	11%	i	-3%	u	i
COc1ccc(-c2cn3cccnc3n2)cc1NC(=O)Nc1cc(C)ccc1C	x	x	i	x	x	i
O=C(C1CCC(CNS(=O)(=O)c2cccc3nsnc23)CC1)N1CCN(c2ccccn2)CC1 (stereo not drawn)	-17%	-26%	18µM*	-11%	-2%	i
O=C(N/N=C/c1c[nH]c2ccccc12)C1CC1c1ccccc1 (stereo not drawn)	-14%	-1%	u	-14%	2%	i
O=C(c1ccc(F)cc1)c1cc2ccc(O)cc2oc1=O	-8%	u	i	-18%	10%	i
CN(C)c1ccc(/C=N\NC(=S)SCN2C(=O)C3CCC(C)(C2=O)C3(C)C)cc1 (stereo not drawn)	-9%	u	i	-3%	7.3µM*	i
O=C1C(O)=C(O)C(=O)c2ccccc21	-20%	u	i	-17%	u	i
CCCCn1cnc2c(SCc3ccccc3)nc(N)nc21	-1%	-6%	i	-6%	1%	i
C=C(C)COc1ccc(-c2[nH]ncc2-c2ccccc2OC)c(O)c1	18µM*	u	u	18µM*	15µM*	u
CCOc1ccc(NC(=O)[C@@H](c2ccccc2)N2Cc3ccccc3C2=O)cc1	x	x	i	x	x	i
O=C(CCc1ccc(S(=O)(=O)N2CCOCC2)cc1)Nc1nc(COc2ccccc2)cs1	u	1%	2.9µM*	u	u	5.2µM*
COc1ccc(C2=NN(C3=NN=C(N)Cc4ncnn43)C(O)(C(F)(F)F)C2)cc1 (stereo not drawn)	23%	-5%	u	0%	0.58µM*	i
CCc1ccc(OCCNC(=O)c2ccccc2SCc2ccc(F)cc2)cc1	-6%	-8%	18µM*	-1%	u	i
CC1Cc2ccccc2N1c1ncnc2c1nnn2Cc1ccccc1Cl (stereo not drawn)	-3%	-1%	i	2%	0%	i
CC(C)COc1cccc(-c2cc(C(=O)N/N=C/c3ccncc3)c3ccccc3n2)c1	-26%	4%	u	18µM*	18µM*	u
Cc1ccc2cc(CN(CCN3CCCC3)C(=O)Nc3ccccc3)c(=O)[nH]c2c1C	u	-3%	i	u	-1%	i
SMILES	HT1080NT lethal	SW480 rerep	KB-V1 cytotox	HT1080 IDH1KD tx	MCF10A rereplic	KB-3-1 tox
COc1cccc(CNC(=O)C2CCN(S(=O)(=O)c3ccc(F)cc3)CC2)c1	-3%	-4%	23µM*	1%	1%	i
Cc1cc(C)cc(NC(=S)/N=C(\N)Nc2nc(C)c3ccccc3n2)c1	1%	u	18µM*	-14%	-46%	u
CCOC(=O)c1c(S(=O)(=O)N2CCCC(C(=O)Nc3ccc(C)cc3C)C2)c(C)n(CC)c1C (stereo not drawn)	x	x	i	x	x	i
COc1ccc(C(C[N+](=O)[O-])C2(c3ccc(OC)c(OC)c3)C(=O)c3ccccc3C2=O)cc1 (stereo not drawn)	u	3.3µM*	u	21µM*	u	u
CCC(C)NC(=O)CSc1ccc(S(=O)(=O)N(C)C2CCCCC2)cn1 (stereo not drawn)	4%	-3%	12µM*	9%	8%	i
CCCCn1c(SCC(=O)c2ccc(OC)cc2OC)nc2cc(S(N)(=O)=O)ccc21	-6%	-4%	18µM*	-3%	4%	i
CC(C)c1ccc(NC(=O)[C@H](NC(=O)[C@@H]2Cc3ccccc3CN2)c2ccccc2)cc1	u	u	i	u	21µM*	i
COc1ccccc1C1=NN(C2=NN=C(N)Cc3ncnn32)C(O)(C(F)(F)F)C1 (stereo not drawn)	-3%	56%	i	-5%	0.58µM*	i
C=CCC[C@H](Cc1ccc(F)cc1)C(=O)OC[C@@H](Cc1c[nH]c2ccccc12)NC(=O)[C@H](CC=C)CC(=O)N(CCO)Cc1ccccc1	u	u	u	u	18µM*	u
Cc1ccc(C)c(N2CCN(C(=O)Cn3cnc4sc(C)c(S(=O)(=O)N5CCN(c6ncccn6)CC5)c4c3=O)CC2)c1	x	x	u	x	x	i
COc1ccc(S(=O)(=O)NCc2ccccn2)cc1NC(=O)c1ccc(Cl)cc1	u	u	u	u	8.2µM*	u
COc1cccc(OC)c1C(=O)N1CCN(Cc2ccccc2C(F)(F)F)CC1	-17%	1%	i	-12%	0%	i
C=CCOC(=O)C1=C(C)OC(N)=C(C#N)C1c1ccc(OC)c(CSc2ccccn2)c1 (stereo not drawn)	0%	-2%	u	0%	0%	i
CCOC(=O)c1[nH]cnc1N=Nc1c(O)ccc2ccccc12	5.8µM*	u	u	6.5µM*	u	i
Cc1ccnc(NC(=S)NC(=O)/C=C/c2ccco2)c1	u	u	8.2µM*	u	u	10µM*
NC(=S)NN=C1c2cc(OCCN3CCOCC3)ccc2-c2ccc(OCCN3CCOCC3)cc21	u	u	u	u	u	23µM*
CCOC(=O)n1c(=O)n(Cc2ccc(OC)cc2)c2ccccc21	15µM*	u	u	u	0%	16µM*
COc1cc(Nc2ccn3nc(-c4ccccc4Cl)cc3n2)cc(OC)c1OC	23µM*	x	i	-21%	x	u
